From PubChem BioAssay (NCI)
About 83,000 compounds went through this panel and 20% of them were active in at least one assay; those are over-represented in the sample as a whole.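 Step 1: grow cells in 96-well plates. Step 2: add test compound at a single concentration. Step 3: incubate 48 h. Step 4: record percent growth.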 Activity calls are given as the source filed them. How the source made its calls: active means growth percent below 10; inactive means the rest.

Tests used:
Assay in all cases: NCI-60 one-dose screen, 48 h (100 = growth as untreated, 0 = no growth, -100 = all killed)
Details in all cases: 10 µM unless noted
SR leukemia = system: SR leukemia
RPMI-8226 leukemia = system: RPMI-8226 leukemia
OVCAR-8 ovarian = system: OVCAR-8 ovarian
OVCAR-5 ovarian = system: OVCAR-5 ovarian
OVCAR-4 ovarian = system: OVCAR-4 ovarian
SK-OV-3 ovarian = system: SK-OV-3 ovarian
IGROV1 ovarian = system: IGROV1 ovarian
OVCAR-3 ovarian = system: OVCAR-3 ovarian
HS 578T breast = system: HS 578T breast
NCI/ADR-RES ovarian = system: NCI/ADR-RES ovarian

Measured: growth

CC(C)=CCC[C@](C)(O)[C@H]1CC[C@]2(C)[C@@H]1CC[C@@H]1[C@@]3(C)C/C(=C/c4ccc(Br)cc4)C(=O)C(C)(C)[C@@H]3CC[C@]12C
inactive: SR leukemia 80.7% | RPMI-8226 leukemia 71.8% | OVCAR-8 ovarian 84.5% | OVCAR-5 ovarian 101% | OVCAR-4 ovarian 78.5% | SK-OV-3 ovarian 96.5% | IGROV1 ovarian 101% | OVCAR-3 ovarian 87.5% | HS 578T breast 92.2% | NCI/ADR-RES ovarian 98.2%

O=c1[nH]c2c3ccncc3cc(-c3cccc(Cl)c3)c2c2cnccc12
inactive: SR leukemia 14.3% | RPMI-8226 leukemia 27.1% | OVCAR-8 ovarian 40.2% | OVCAR-5 ovarian 67.9% | SK-OV-3 ovarian 51.9% | IGROV1 ovarian 70.9% | NCI/ADR-RES ovarian 50.3%
active: OVCAR-4 ovarian -8.25% | OVCAR-3 ovarian -22.8% | HS 578T breast 5.48%

CCOC(=O)C1OC1(c1ccccc1)c1ccccc1 (configuration not stated)
inactive: SR leukemia 108% | RPMI-8226 leukemia 95.6% | OVCAR-8 ovarian 99.6% | OVCAR-5 ovarian 99.6% | OVCAR-4 ovarian 121% | SK-OV-3 ovarian 112% | IGROV1 ovarian 99.6% | OVCAR-3 ovarian 106% | HS 578T breast 114%

CCN(CC)CCCCCCNc1ccnc2cc(Cl)ccc12
inactive: SR leukemia 28.2% | RPMI-8226 leukemia 130% | OVCAR-8 ovarian 117% | OVCAR-5 ovarian 112% | OVCAR-4 ovarian 75.2% | SK-OV-3 ovarian 98.2% | IGROV1 ovarian 124% | OVCAR-3 ovarian 84.6% | HS 578T breast 92.4% | NCI/ADR-RES ovarian 104%

O=C1c2ccccc2NC(c2cn(-c3ccccc3)nc2-c2cccnc2)N1Cc1ccccc1 (configuration not stated)
inactive: SR leukemia 78.8% | RPMI-8226 leukemia 76.5% | OVCAR-8 ovarian 98.3% | OVCAR-5 ovarian 91.5% | OVCAR-4 ovarian 92.2% | SK-OV-3 ovarian 117% | IGROV1 ovarian 76.5% | OVCAR-3 ovarian 102% | HS 578T breast 96.2%

Nc1c2c(nc3ccc(Cl)cc13)CC(c1ccccc1)CC2=O (configuration not stated)
inactive: SR leukemia 14.3% | RPMI-8226 leukemia 25.8% | OVCAR-8 ovarian 72.1% | OVCAR-5 ovarian 73.2% | OVCAR-4 ovarian 89.2% | SK-OV-3 ovarian 76.9% | IGROV1 ovarian 38.3% | OVCAR-3 ovarian 20.6% | HS 578T breast 73.5% | NCI/ADR-RES ovarian 22.5%

NC1=NN(c2ccccc2)C(=O)/C1=C/c1ccc(Cl)cc1
inactive: SR leukemia 94.2% | RPMI-8226 leukemia 94.8% | OVCAR-8 ovarian 99% | OVCAR-5 ovarian 98.1% | OVCAR-4 ovarian 109% | SK-OV-3 ovarian 96.3% | IGROV1 ovarian 99.4% | OVCAR-3 ovarian 108% | HS 578T breast 106%

COc1ccc(/C=C(\C#N)c2cc3ccccc3n2S(C)(=O)=O)cc1
inactive: SR leukemia 53.1% | RPMI-8226 leukemia 79.1% | OVCAR-8 ovarian 95.9% | OVCAR-5 ovarian 99.3% | OVCAR-4 ovarian 93.4% | SK-OV-3 ovarian 112% | IGROV1 ovarian 74% | OVCAR-3 ovarian 94.8% | HS 578T breast 95.6% | NCI/ADR-RES ovarian 60.1%

COC(=O)[C@]12CC[C@@H](C)[C@H](C)[C@@H]1C1=CC(=O)[C@@H]3[C@@]4(C)C[C@@H](O)[C@H](O)[C@@]5(C)COC(=C45)C[C@@]3(C)[C@]1(C)CC2
active: SR leukemia 7.5%
inactive: RPMI-8226 leukemia 51.2% | OVCAR-8 ovarian 61.4% | OVCAR-5 ovarian 95.9% | OVCAR-4 ovarian 63% | SK-OV-3 ovarian 83.9% | IGROV1 ovarian 47.6% | OVCAR-3 ovarian 48.3% | HS 578T breast 49.7%

COc1ccc2c(c1)c(-c1nc(-c3cn(C)c4ncccc34)cs1)cn2CCCN1CCCCC1
active: SR leukemia -39.1% | RPMI-8226 leukemia -8.74% | OVCAR-3 ovarian -52.1%
inactive: OVCAR-8 ovarian 59.6% | OVCAR-5 ovarian 85.3% | OVCAR-4 ovarian 74.7% | SK-OV-3 ovarian 89.8% | IGROV1 ovarian 66.1% | HS 578T breast 73.7%

CCCCn1c(-c2ccc(O)cc2)cn2c3c(=O)[nH]c(=O)n(C)c3nc12
inactive: SR leukemia 31.1% | RPMI-8226 leukemia 84.7% | OVCAR-8 ovarian 91.7% | OVCAR-5 ovarian 111% | OVCAR-4 ovarian 82.2% | SK-OV-3 ovarian 77.9% | IGROV1 ovarian 72.9% | OVCAR-3 ovarian 89.8% | HS 578T breast 82.6% | NCI/ADR-RES ovarian 90.1%

Cn1cc(-c2csc(-c3cn(CCNC(=O)OC(C)(C)C)c4ccccc34)n2)c2cccnc21
inactive: SR leukemia 75.6% | RPMI-8226 leukemia 42.1% | OVCAR-8 ovarian 45% | OVCAR-5 ovarian 115% | OVCAR-4 ovarian 49.2% | SK-OV-3 ovarian 94.9% | IGROV1 ovarian 64.7% | OVCAR-3 ovarian 86.3% | HS 578T breast 82.1%

COc1cc(/C=C/c2cc(/C=C/c3ccc(O)c(OC)c3)n(-c3ccc(Cl)cc3)c(=O)n2)ccc1O
active: IGROV1 ovarian 8.57%
inactive: SR leukemia 36.4% | RPMI-8226 leukemia 64.5% | OVCAR-8 ovarian 107% | OVCAR-5 ovarian 103% | OVCAR-4 ovarian 78.3% | SK-OV-3 ovarian 89.7% | OVCAR-3 ovarian 83.8% | HS 578T breast 87.4%

CCCCC[C@H]1CC=C2C(=O)C(Cl)=C[C@@H]2CC=CCCCC(=O)O[C@@H](CCCCC)CC=C2C(=O)C(Cl)=C[C@@H]2CC=CCCCC(=O)O[C@@H](CCCCC)CC=C2C(=O)C(Cl)=C[C@@H]2CC=CCCCC(=O)O1
inactive: OVCAR-5 ovarian 144% [8 µM] | OVCAR-4 ovarian 59.9% [8 µM] | SK-OV-3 ovarian 120% [8 µM] | IGROV1 ovarian 36% [8 µM] | OVCAR-3 ovarian 17.3% [8 µM] | HS 578T breast 78% [8 µM]
active: SR leukemia 6.25% [8 µM] | RPMI-8226 leukemia 2.73% [8 µM] | OVCAR-8 ovarian -17.1% [8 µM]

O=C1c2cccc3cccc(c23)C(=O)N1CC#Cc1ccc2c3c(cccc13)C(=O)N(CCO)C2=O
inactive: SR leukemia 71.4% | RPMI-8226 leukemia 74.5% | OVCAR-8 ovarian 86.5% | OVCAR-5 ovarian 105% | OVCAR-4 ovarian 92.7% | SK-OV-3 ovarian 92.4% | IGROV1 ovarian 48.5% | OVCAR-3 ovarian 87% | HS 578T breast 83.3% | NCI/ADR-RES ovarian 91.7%

Cc1cc(C)n(Cc2cc(C(C)(C)C)cc(C(C)(C)C)c2)c(=O)c1C#N
inactive: SR leukemia 84% | RPMI-8226 leukemia 93.7% | OVCAR-8 ovarian 93.4% | OVCAR-5 ovarian 83.8% | OVCAR-4 ovarian 90.4% | SK-OV-3 ovarian 87% | IGROV1 ovarian 96.8% | OVCAR-3 ovarian 106% | HS 578T breast 81.6% | NCI/ADR-RES ovarian 96.7%

Cc1ccnc2c(OCc3ccccc3)cccc12
inactive: SR leukemia 101% | RPMI-8226 leukemia 99.2% | OVCAR-8 ovarian 115% | OVCAR-5 ovarian 93.1% | OVCAR-4 ovarian 72.2% | SK-OV-3 ovarian 112% | IGROV1 ovarian 87.5% | OVCAR-3 ovarian 92.8% | HS 578T breast 92.2% | NCI/ADR-RES ovarian 86.1%

C=C1C(=O)O[C@H]2[C@H]1CC/C(COC(=O)NCCc1c[nH]c3ccccc13)=C\CC[C@@]1(C)O[C@@H]21
inactive: OVCAR-8 ovarian 36.4% | OVCAR-5 ovarian 56.6% | OVCAR-4 ovarian 38.4% | SK-OV-3 ovarian 89.1% | HS 578T breast 81% | NCI/ADR-RES ovarian 65.9%
active: SR leukemia 0.79% | RPMI-8226 leukemia -25.7% | IGROV1 ovarian -16.6% | OVCAR-3 ovarian -65.6%

C/C(Cc1ccc(Cl)cc1)=C(/c1ccc(Cl)cc1)c1ccc(OCCN2CCCC2)cc1
inactive: RPMI-8226 leukemia 48.3% | OVCAR-8 ovarian 83.8% | OVCAR-5 ovarian 86% | OVCAR-4 ovarian 78.4% | SK-OV-3 ovarian 99% | IGROV1 ovarian 71.8% | OVCAR-3 ovarian 70.5% | HS 578T breast 79.1% | NCI/ADR-RES ovarian 84.4%
active: SR leukemia 9.32%

O=C1c2cc3c(cc2-c2c1c1ccc(F)cc1c(=O)n2CCCN1CCOCC1)OCO3
active: SR leukemia 4.41%
inactive: RPMI-8226 leukemia 46.1% | OVCAR-8 ovarian 47% | OVCAR-5 ovarian 78.9% | OVCAR-4 ovarian 78.5% | SK-OV-3 ovarian 20.1% | IGROV1 ovarian 77.5% | OVCAR-3 ovarian 85.7% | HS 578T breast 100% | NCI/ADR-RES ovarian 36.6%

C[C@H]1[C@@H]2[C@H]3CC[C@@H]4[C@@]5(C)Cc6c([nH]c7ccccc67)C(C)(C)[C@@H]5CC[C@@]4(C)[C@]3(C)CC[C@]23CO[C@]1(C)[C@@H](C(=O)/C=C/c1ccccn1)C3
inactive: SR leukemia 55.6% | RPMI-8226 leukemia 62.5% | OVCAR-8 ovarian 63.3% | OVCAR-5 ovarian 108% | OVCAR-4 ovarian 83.7% | SK-OV-3 ovarian 112% | IGROV1 ovarian 106% | OVCAR-3 ovarian 96.2% | HS 578T breast 87.7% | NCI/ADR-RES ovarian 100%

Cc1nn2c(-c3nc4cc(Cl)c(Cl)cc4[nH]3)c(-c3ccc(F)cc3)nc2s1
inactive: SR leukemia 41.1% | RPMI-8226 leukemia 20.6% | OVCAR-5 ovarian 23.8% | IGROV1 ovarian 21.2% | NCI/ADR-RES ovarian 21.4%
active: OVCAR-8 ovarian 8.25% | OVCAR-4 ovarian -60% | SK-OV-3 ovarian -73.1% | OVCAR-3 ovarian -13.2% | HS 578T breast 1.04%

C=C(C)[C@@H]1CC[C@]2(c3nnc(-c4ccncc4)o3)CC[C@]3(C)[C@H](CC[C@@H]4[C@@]5(C)CCC(=O)NC(C)(C)[C@@H]5CC[C@]43C)[C@@H]12
inactive: SR leukemia 78.3% | RPMI-8226 leukemia 81.4% | OVCAR-8 ovarian 92.6% | OVCAR-5 ovarian 112% | OVCAR-4 ovarian 89.5% | SK-OV-3 ovarian 100% | IGROV1 ovarian 92.3% | OVCAR-3 ovarian 44.6% | HS 578T breast 95.8% | NCI/ADR-RES ovarian 97.5%

Cn1cc(-c2csc(-c3cn(CCNC(=O)OC(C)(C)C)c4ccc(F)cc34)n2)c2cccnc21
inactive: SR leukemia 65.3% | RPMI-8226 leukemia 34.4% | OVCAR-8 ovarian 37.9% | OVCAR-5 ovarian 95.3% | OVCAR-4 ovarian 43.8% | SK-OV-3 ovarian 96.6% | IGROV1 ovarian 49.4% | OVCAR-3 ovarian 75.5% | HS 578T breast 84.3% | NCI/ADR-RES ovarian 43.8%

COC(=O)[C@]12CC[C@@H](C)[C@H](C)[C@@H]1C1=CC[C@@H]3[C@@]4(C)C[C@@H](OC(C)=O)[C@H](O)[C@@](C)(COC(C)=O)[C@@H]4[C@H](O)C[C@@]3(C)[C@]1(C)CC2
active: SR leukemia -17.7% | RPMI-8226 leukemia -23.7% | OVCAR-8 ovarian -53.7% | OVCAR-5 ovarian -75.8% | OVCAR-4 ovarian -70.3% | SK-OV-3 ovarian -81.5% | IGROV1 ovarian -61.3% | OVCAR-3 ovarian -79.4% | HS 578T breast -28.4% | NCI/ADR-RES ovarian -63.7%
